Tg IFNy HTS: blocks Toxoplasma gondii growth in the presence of IFN-gamma; Toxoplasma gondii growth in IFN-gamma-treated host cells; hits give low values; activity change, negative = inhibition, % (test concentration not listed); actives 3.8% (n = 69,000); in the data active means activity change below about -70%, passing the limit was not always enough;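 further: host cells are HeLa cells infected with Toxoplasma gondii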
* = called active by the depositor; ! = not active in a repeat. The entries come from a sample that favours hits as a whole.

SMILES | Tg IFNy HTS
O=C(Nc1cccc(F)c1)c1c(O)c2cccnc2n(-c2ccccc2)c1=O | 10
CC(C)(C)c1ccc(-c2cc(NC(=S)NC(=O)c3ccccc3)n[nH]2)cc1 | -57
COc1cccc(CNC(=O)C[C@@H]2CC[C@H]3[C@H](COc4ccc(NC(=O)c5cccs5)cc4C(=O)N3C)O2)c1 | -5
NNC(=O)c1cc(O)c(O)c(O)c1 | 2
Cc1cccc(N2CCCC3(CN(Cc4cncn4C)CCO3)C2)c1 (centres undefined) | 400
CCOC(=O)C1(CCc2ccccc2)CCN(C(=O)c2ccc(Cn3cnnn3)cc2)CC1 | -35
O=C(c1cccc(F)c1)N1C[C@H](OCC2CC2)[C@@H]2OCCC[C@@H]21 | 5
CO[C@H](CN(C)S(=O)(=O)c1cn(C)cn1)[C@@H](C)CN(C(=O)Nc1ccc(C(F)(F)F)cc1)[C@@H](C)CO | -32
C(=C(c1ccccc1)c1ccccc1)N1CCC1 | 1
COCCCNC(=O)c1nc(-c2ccc(Cl)cc2)n2c1CCCCC2 | -50
O=C(C1CCC2(CCN(S(=O)(=O)c3cccc(F)c3)CC2)O1)N1CCCC1 (centres undefined) | -7
CCCCC(=O)Nc1nc(-c2cccs2)c(-c2cc(C)no2)s1 | 3
COc1ccc(-c2nc(CN(c3ccccc3OC)S(=O)(=O)c3ccccc3)c(C)o2)cc1 | -46
O=c1[nH]cc(Nc2ccccc2)c(=O)[nH]1 | 27
Cc1cccc(NC(=O)CN2CCC3(CC2)N=C(c2ccc(C)c(C)c2)C(=O)N3)c1 | -10
c1csc(CN2CCOCC3(CCC(Cn4cccn4)O3)C2)c1 (centres undefined) | 0
COc1ccc(C#Cc2ccc3c(c2)[C@H]2[C@H](CCN2Cc2nccs2)[C@H](CO)N3)cc1 | 22
COc1cccc(S(=O)(=O)Nc2ccc(-c3nc(-c4ccc(C)cc4C)co3)cc2)c1 | -53
Cc1ccc(CN(Cc2cc3cccc(C)c3[nH]c2=O)C(=O)c2ccco2)cc1 | -79*
Cn1nccc1C(=O)N1CCc2c([nH]c3ccccc23)C1c1ccc(Cl)cc1 (centres undefined) | -115*
OC(c1cc(C(F)(F)F)nc2c(C(F)(F)F)cccc12)C1CCCCN1 (centres undefined) | -80*
Cn1nc(C(=O)NCc2nnc(-c3ccccc3)o2)cc1-c1ccc(Cl)cc1 | -31
COC(=O)C1CC23C=CNC4CCC5(c6ccccc6NC15C2C)C43 (centres undefined) | -86*
Cc1cnn(Cc2nc(-c3ccc(NC(=O)c4cccc(F)c4)cc3)oc2C)c1 | -75*
CCN(CC)C(=O)c1cc(=O)n(CC(=O)Nc2ccc(C)cc2C)c2ccccc12 | 0
SMILES | Tg IFNy HTS
CC(C)c1cc(C(=O)Nc2cccc(-n3cccn3)c2)c2c(=O)[nH]c(=O)n(C)c2n1 | 4
Cc1ccccc1-c1ccc2c(-c3ncc(C(=O)NCCN(C)C)s3)noc2c1 | -54
CN(Cc1ccccc1)c1ccc2ccc(C(=O)N3CCCC3)cn12 | -9
COc1ccc(-c2nc(C)c(CCNS(=O)(=O)c3ccc(C)c(C)c3)s2)cc1OC | 282
CC(C)c1cc(C(=O)NCc2nc(Cc3cccs3)no2)n(C)n1 | -83*
CCc1nccc(-c2c(-c3ccccc3)ncn2CC2(CO)CCOCC2)n1 | -83*
CO[C@H]1CC[C@@H]2[C@H]1OCCN2C(=O)CCOc1ccccc1 | 15
Cc1ccc(-c2nc(C(=O)N3CCCCCC3)c3n2CCCCC3)cc1 | -80*
Cn1nnc2c(NCCSc3c[nH]c4ccccc34)ncnc21 | 2
O=C(OC(C(=O)NCc1ccc2c(c1)OCO2)c1ccc(F)cc1)c1cccs1 (centres undefined) | -11
CC(C)CN(C[C@@H](O)[C@H](Cc1ccccc1)NC(=O)O[C@H]1CCOC1)S(=O)(=O)c1ccc(N)cc1 | -2
COc1ccc(S(=O)(=O)Nc2ccc3c(c2)C(=O)N([C@H](C)CO)C[C@H](C)[C@H](CN(C)Cc2ccc(C(F)(F)F)cc2)OCCCC[C@@H](C)O3)cc1 | 21
COc1cccc(-c2ccc(C(=O)N3CCCn4cncc4C3)o2)c1 | 9
CCN1C(=O)CCc2cc(NC(=O)c3ccc(C(C)C)cc3)ccc21 | -105*
Cc1noc(C)c1NC(=O)Nc1ccc2c(c1)C(=O)N([C@H](C)CO)C[C@@H](C)[C@H](CN(C)S(=O)(=O)c1cccs1)OCCCC[C@H](C)O2 | 442
O=C(Nc1ccccc1Cl)c1c(O)c2ccccc2n(-c2ccccc2)c1=O | 35
Cc1ccc(CN2C[C@H]3CCC[C@]3(COCC(=O)N(C)C)C2)s1 | -2
COc1cccc2c1C(=O)c1c(O)c3c(c(O)c1C2=O)C[C@@](O)(C(C)=O)C[C@@H]3O[C@H]1C[C@H](N)[C@H](O)[C@H](C)O1 | -72*!
NCCC(=O)N1c2ccccc2Sc2ccccc21 | 32
Nc1nc(=S)c2ncn([C@@H]3O[C@H](CO)[C@@H](O)[C@H]3O)c2[nH]1 | -77*
CC(=O)Nc1ccc(S(=O)(=O)Nc2onc(C)c2C)cc1 | 10
Cc1ccc(Nc2nc(C(=O)NCc3ccc(N(C)C)cc3)nc3ccccc23)cc1 | 2
CN1CCC2(c3ccccc3)CCN(C(=O)C3CC3)CC12 (centres undefined) | -33
COc1ccc(CC(=O)N2CCC3(CC2)Nc2cc(F)ccc2-n2cccc23)cc1 | 87
CC(=O)O[C@@H]1C[C@@]2(C)C(CC[C@@H]2C(C)=O)C2CCC3=CC(=O)CC[C@]3(C)C21 (some centres undefined) | 13
SMILES | Tg IFNy HTS
O=C(Nc1ccc(-c2nc(-c3ccccc3)co2)cc1)Nc1ccccc1Cl | 38
C[C@H](CO)N1C[C@H](C)[C@H](CN(C)Cc2ccc(Cl)c(Cl)c2)Oc2ccc(NC(=O)CCCN(C)C)cc2C1=O | -43
CC(C)(C)C(=O)OCC(=O)c1cc(C(F)(F)F)cc(C(F)(F)F)c1 | -35
Cc1cc(C)n(-c2ccc(CCC(=O)Nc3nc(-c4ccccn4)cs3)cc2)n1 | -98*
O=C(CCC1Nc2c3ccccc3nc(=S)n2C1=O)NCc1cccs1 (centres undefined) | 11
CCOC(=O)c1cc(C)nc2c1c(=O)n(Cc1nc(-c3ccc(OC)cc3)oc1C)c(=O)n2C | -24
COc1cc(C(F)(F)F)cc(C(F)(F)F)c1C(N)=O | -50
CN(Cc1cnc(C2CCCCC2)nc1)Cc1ncc[nH]1 | -2
CCN1CCC2(CC1)OC(=O)C(C)=C2C(=O)Nc1ccc2c(c1)OCO2 | 124
Cc1ccc(C)c(NC(=O)CN2C(=O)CCc3cc(S(=O)(=O)N4CCCCC4C)ccc32)c1 (centres undefined) | 21
CCCCCCCCc1ccc(CCC(N)(CO)CO)cc1 | -82*!
COc1cc2[nH]c3c(=O)n(CCC(=O)NCc4ccncc4)cnc3c2cc1OC | 29
Cc1[nH]n(-c2ccccc2)c(=O)c1N=Nc1c(C)n(C)n(-c2ccccc2)c1=O | -92*
COc1nccnc1-c1ccc(C(C)N2CCCCC2)cc1 (centres undefined) | -2
Cc1ccc(C(=O)N2[C@H]3CCNC[C@@H]2CC3)cc1N1CCNC1=O | -19
C[C@@H]1CN([C@@H](C)CO)C(=O)Cc2cc(NS(=O)(=O)c3ccc(F)cc3)ccc2O[C@H]1CN(C)Cc1ccncc1 | 7
CC(=O)N1C[C@H]2CCC[C@]2(COCc2csc(C)n2)C1 | 32
CCC(=O)Nc1cccc(NC(=O)Cn2c(-c3ccc(F)cc3)nc3ccccc32)c1 | 33
Cc1ccc(CNC(=O)c2nc(Nc3ccc(F)cc3)c3ccccc3n2)cc1 | -32
Cc1ccc(-n2sc(=O)n(Cc3ccc(F)cc3)c2=O)cc1 | -4
COc1ccc(-c2nc3n(c2NC(C)(C)C)CCN(C(=O)C(C)C)C3)cc1OC | 7
CCCNC(=O)N1CCC2(CC1)c1cccn1-c1ccc(C)cc1N2CC | -16
O=C(Nc1ccc(N2CCOCC2)c(F)c1)c1ccnc(N2CCOCC2)c1 | 12
O=C(c1cccnc1)N1CCCC1c1nnn2cc(Nc3ccccc3)ccc12 (centres undefined) | -6
Cc1csc(N)n1 | -15
Cc1ccc(C2c3[nH]c4ccccc4c3CCN2C(=O)c2cccnc2)cc1 (centres undefined) | 68
Cc1c(CN(C)C(=O)C2CCOC2)[nH]c2ccccc12 (centres undefined) | 3

Assay outcomes deposited in PubChem by Broad Institute.
